Data on 7 compounds can be found in PubChem BioAssay (NCATS).

Structures are written as SMILES. A number with no mark means an inactive call. Inconclusive results are not listed. The source made the active and inactive calls. Calls come from the whole dose curve; as a rule, active = well fitted curve in the direction sought with a large enough effect; inconclusive = small, poorly fitted or top-dose-only effect, or another doubt; inactive = no such curve, though single readings can be large; an effect the other way counts as inactive or inconclusive.

Assay [1] deals with Zika virus NS2B-NS3 protease (linked construct). The experiment in a line: Primary screen NINDS Rhodamine qHTS for Zika virus inhibitors (AID 1347160). Note: % is set by controls: 0 for no effect and ±100 for the full control effect; nearly all actives have a fitted effect of over 55% in size. In outline: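 Each compound, titrated, sat 15 min with 25 nM linked protease before 1.5 microM Rhodamine110 substrate went in. Fluorescence gain over the next 15 min, in pH 8.0 Tris with Tween 20, gave Hill-fitted curves.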
Assay [2] has as its target Calcium and integrin-binding protein 1 (Homo sapiens) (UniProt Q99828). As to the kind of experiment: Primary qHTS for Identification of Calcium Integrin Binding Protein 1 (CIB1) Competitor (AID 1508620).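 Note: GST tagged CIB1 binding a fluorescein labelled alphaIIb integrin peptide tracer; top concentration of the series differs between compounds; % is set by controls: 0 for no effect and ±100 for the full control effect.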 In a few lines:
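Fluorescence polarization competition: CIB1-GST (1 uM final) preincubated with compound 15 min at room temperature, then FITC-labeled alphaIIb peptide (100 nM final) added for another 15 min. Polarization read at Ex 480/Em 540.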
A general note: Quantitative high-throughput screening tests each substance at several concentrations.

For assay [3], the target named is Glutathione peroxidase 1 (Homo sapiens) (UniProt P07203). As to the kind of experiment: Primary qHTS Assay for Inhibitors of Recombinant Selenoprotein Glutathione Peroxidase 1 (GPX1) (AID 1845191). For activity, negative = inhibition: % is set by controls: 0 for no effect and ±100 for the full control effect. Note: nearly all actives have a fitted effect of over 65% in size. In outline:
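GPX1 10 nM, GR 100 nM, GSH 1 mM, NADPH 0.5 mM, CHP 0.5 mM (final). 30-min cpd preincubation, RT. Ex340/Em450 read t=0, t=15 min.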

The target in assay [4] is Phospholipid hydroperoxide glutathione peroxidase GPX4 (Homo sapiens) (UniProt P36969). The experiment in a line: Primary qHTS Assay for Inhibitors of Recombinant Selenoprotein Glutathione Peroxidase 4 (GPX4) (AID 1845192). Note: nearly all actives have a fitted effect of over 65% in size. In a few lines:
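qHTS, GR-coupled: GPX4 200 nM + cpd 30 min RT → GSH 1 mM, NADPH 0.5 mM, GR 100 nM → CHP 0.5 mM start; fluor 340/450 at t0 and t15 min; no-enzyme wells as control.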

Assay [5] addresses Luciferin 4-monooxygenase (Photinus pyralis) (UniProt P08659). The experiment in a line: Primary firefly luciferase (FLuc) qHTS assay for identification of artifact compounds. (AID 1845220). Note: nearly all actives have a fitted effect of over 60% in size. As to conditions: outcome: dose series up to 54.1 µM unless noted. In outline:
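In this counter-screen for luciferase artifacts, test compounds met substrate (10 uM each luciferin and ATP) before 10 nM enzyme started the reaction. Light output was measured 5 min later.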

Assay [6] is described as follows: Primary fluorescence-based thiol-reactive (MSTI) qHTS assay for identification of artifact compounds. (AID 1845221).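 Note: thiol-reactive compounds lower the probe fluorescence signal; nearly all actives have a fitted effect of over 65% in size.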 In a few lines:
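Curve-fitted percent inhibition (4-parameter Hill) derived from fluorescence, Ex 525/Em 598 nm, scaled with Acetyl-MSTI and MSTI; 1 h incubation at room temperature.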

For assay [7], the system named is Nanoluciferase (engineered Oplophorus gracilirostris luciferase). The experiment in a line: Primary Nanoluciferase (NLuc) qHTS assay for identification of artifact compounds. (AID 1845222).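 Note: NLuc secreted into diluted conditioned medium of S16 cells.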 In a few lines:
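Using secreted nanoluciferase in S16 culture medium (0.22 um filtered, 1:55 dilution), compounds were preincubated 15 min at RT. Signal was generated with Nano-Glo reagent (1:100) over 5 min.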

Assay [8] is described as follows: Primary redox qHTS assay for identification of artifact compounds. (AID 1845223).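 Note: 0% = DMSO and 100% = reference compound.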 In a few lines: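 Redox-cycling detection via DTT (250 uM final) oxidation coupled to Amplex Red (25 uM)/HRP (250 mU/mL) in HBSS. 15 min preincubation plus 30 min after DTT, room temperature. Ex/Em 525/598 nm; 4-parameter Hill fit against DMSO and 10 uM DA3003.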
A further assay has as its system CAOV3. The experiment in a line: Primary qHTS to identify gynecologic anti-cancer compounds using libraries of approved drugs and bioactive compounds (AID 1345084). For activity change, negative = cytotoxicity: % is set by controls: 0 for no effect and ±100 for the full control effect. Note: nearly all actives have a fitted effect of over 55% in size. Note: potency is the fitted concentration of half-maximal effect. The settings on record: Gynecologic cancer cell panel viability, ATPlite luminescence, 48 h; series mostly up to 57.5 µM. In outline: (§1)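 Cytotoxicity screen measuring ATP content by luciferase luminescence. Each compound is applied at five concentrations for 48 h at 37 C with 5% CO2.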

A further assay relates to Hek293T. The assay is described as above. The settings on record: Gynecologic cancer cell panel viability, ATPlite luminescence, 48 h, control line for the selectivity index; series mostly up to 57.5 µM. In outline:
as §1
(In ATP-based viability assays light output follows the ATP content of the culture.)

The test system of the next assay is JEG-3. The assay is described as above. As to conditions: Gynecologic cancer cell panel viability, ATPlite luminescence, 48 h; series mostly up to 57.5 µM. In outline: as §1
The next assay concerns Tov-21-G. The description is as above. As to conditions: Gynecologic cancer cell panel viability, ATPlite luminescence, 48 h; series mostly up to 57.5 µM. In a few lines:
as §1

Another assay relates to HaCat. The experiment in a line: Cytotoxic Profiling of Annotated Libraries Using Quantitative High-Throughput Screening (AID 1296008). Note: nearly all actives have a fitted effect of over 60% in size. Note: potency is the fitted concentration of half-maximal effect. As to conditions: Five cell lines viability, CellTiter-Glo ATP luminescence, 48-72 h; max response: hits give low values. In a few lines: (§2)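 Compounds were pin-transferred onto cells and incubated 48 or 72 hr at 37 degree Celsius, 95% humidity. CellTiter-Glo was added, plates sat 10 min at room temperature, then ATP-coupled luminescence was imaged as the viability read-out.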

The next assay deals with CASKI. The experiment in a line: Primary qHTS to identify gynecologic anti-cancer compounds using libraries of approved drugs and bioactive compounds (AID 1345084). For activity change, negative = cytotoxicity: % is set by controls: 0 for no effect and ±100 for the full control effect. Note: nearly all actives have a fitted effect of over 55% in size. Note: potency is the fitted concentration of half-maximal effect. The settings on record: Gynecologic cancer cell panel viability, ATPlite luminescence, 48 h; series mostly up to 57.5 µM. In a few lines:
as §1

Another assay deals with OV90. The description is as above. The settings on record: Gynecologic cancer cell panel viability, ATPlite luminescence, 48 h; series mostly up to 57.5 µM. In outline:
as §1

The test system of a further assay is NIH3T3. As to the kind of experiment: Cytotoxic Profiling of Annotated Libraries Using Quantitative High-Throughput Screening (AID 1296008). Note: nearly all actives have a fitted effect of over 60% in size. Note: potency is the fitted concentration of half-maximal effect. The settings on record: Five cell lines viability, CellTiter-Glo ATP luminescence, 48-72 h; max response: hits give low values. In outline:
as §2

The subject of a further assay is C33A. As to the kind of experiment: Primary qHTS to identify gynecologic anti-cancer compounds using libraries of approved drugs and bioactive compounds (AID 1345084). Note: nearly all actives have a fitted effect of over 55% in size. Note: potency is the fitted concentration of half-maximal effect. As to conditions: Gynecologic cancer cell panel viability, ATPlite luminescence, 48 h; series mostly up to 57.5 µM. In outline: as §1
The test system of a further assay is Es-2. Described as above. The settings on record: Gynecologic cancer cell panel viability, ATPlite luminescence, 48 h; series mostly up to 57.5 µM. In a few lines:
as §1

The subject of another assay is PA-1. Described as above. As to conditions: Gynecologic cancer cell panel viability, ATPlite luminescence, 48 h; series mostly up to 57.5 µM. In outline:
as §1

For a further assay, the system named is Tov112D. The description is as above. The settings on record: Gynecologic cancer cell panel viability, ATPlite luminescence, 48 h; series mostly up to 57.5 µM. In a few lines:
as §1

Chain of Glutathione peroxidase 1 (Homo sapiens) (P07203 whole entry, looked up): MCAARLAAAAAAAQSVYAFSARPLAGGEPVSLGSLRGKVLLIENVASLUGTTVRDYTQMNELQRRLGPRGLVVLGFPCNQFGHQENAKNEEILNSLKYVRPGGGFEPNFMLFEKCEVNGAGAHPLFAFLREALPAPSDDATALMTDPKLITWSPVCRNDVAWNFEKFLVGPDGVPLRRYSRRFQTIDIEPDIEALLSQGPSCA
Chain of Phospholipid hydroperoxide glutathione peroxidase GPX4 (Homo sapiens) (P36969 whole entry, looked up): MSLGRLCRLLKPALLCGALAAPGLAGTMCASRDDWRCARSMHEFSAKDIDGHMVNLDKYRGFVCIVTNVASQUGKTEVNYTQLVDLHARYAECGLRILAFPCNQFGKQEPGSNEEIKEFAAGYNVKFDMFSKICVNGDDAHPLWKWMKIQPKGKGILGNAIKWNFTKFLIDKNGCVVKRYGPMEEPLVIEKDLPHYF
Chain of Calcium and integrin-binding protein 1 (Homo sapiens) (Q99828 whole entry, looked up): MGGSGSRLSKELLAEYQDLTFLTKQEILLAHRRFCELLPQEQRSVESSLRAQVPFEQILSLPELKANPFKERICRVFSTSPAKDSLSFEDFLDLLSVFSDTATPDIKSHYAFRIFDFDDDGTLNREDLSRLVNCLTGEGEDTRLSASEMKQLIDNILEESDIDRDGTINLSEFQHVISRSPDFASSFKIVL

Consider `CC(C)C(=O)O[C@H]1[C@@H]2[C@H](C)C(=O)O[C@@H]2C[C@@H](C)[C@@H]2C=CC(=O)[C@]21C`, for which the Potency result in assay [1], in [2], in assay [3], in assay [4], in assay [6] and in [7] was “inactive” each time. The Potency result (in [8]; with CAOV3) was “inactive” throughout. Further, the compound was called inactive in assay [5]. Moreover, the Potency in the assay with Hek293T was 7940 nM (active); in the assay on JEG-3, 10000 nM (active); with Tov-21-G, 10000 nM (active).

Regarding `Cc1cccc(NC(=O)c2ccc(C(F)(F)F)cc2C(=O)O)n1`, the Potency result in [1], in assay [2], in assay [3], in assay [4], in assay [6] and in assay [7] was “inactive” in each case. In addition, the Potency entry (in [8]; in the assay with CASKI; in the assay with OV90) was “inactive” in each case. Moreover, the compound was called inactive (in assay [5]; in the assay on HaCat).

For `CC1CCCCCC(=O)c2c(O)cc(O)cc2CC(=O)O1` (centres undefined), the Potency result in assay [1], in [2], in assay [3], in assay [4], in assay [6] and in assay [7] was “inactive” throughout. The Potency result (in [8]; with C33A; in the assay on CAOV3; in the assay on CASKI; in the assay with Es-2; in the assay with Hek293T) was “inactive” throughout. Also, the Potency entry in the assay on JEG-3, in the assay with OV90, with PA-1, with Tov-21-G and in the assay on Tov112D was “inactive” throughout. Further, the result (in [5]; with HaCat) was inactive. The max response with NIH3T3 was 2.84%.

For `CC(C)(O)/C=C/C(=O)[C@](C)(O)[C@H]1[C@H](O)C[C@@]2(C)[C@@H]3CC=C4[C@@H](C[C@H](O)C(=O)C4(C)C)[C@]3(C)C(=O)C[C@]12C`, the Potency result in assay [1], in [2], in assay [3], in assay [4], in assay [6] and in assay [7] was “inactive” throughout. The Potency entry with C33A was “inactive”. Also, the outcome in [5] was inactive. The Potency is 3170 nM (active) in the assay on NIH3T3; 398 nM (active) with CAOV3; 1410 nM (active) in the assay with CASKI; 1260 nM (active) with OV90; 2510 nM (active) in the assay with PA-1; 1260 nM (active) in the assay on Tov-21-G.

`Cc1sc2c(c1C)C(c1ccc(Cl)cc1)=N[C@@H](CC(=O)Nc1ccc(O)cc1)c1nnc(C)n1-2`: the Potency entry in [1], in [2], in [3] and in assay [4] was “inactive” in each case. Moreover, in [5], the outcome is “inactive [at 11.6 µM]”. In addition, the activity change, negative = thiol reactive in assay [6] was 36.2% [at 11.5 µM]. Further, the activity, negative = inhibition in assay [7] is -3.15% [at 11.6 µM]. Besides, the outcome in the assay on HaCat was inactive. The activity change, negative = cytotoxicity with C33A was -1.06% [at 11.6 µM]; in the assay on Hek293T it was -11.9% [at 11.6 µM]; in the assay on JEG-3, -12.8% [at 11.6 µM]; in the assay with Tov112D, -20.5% [at 11.6 µM].

On to `CC(C)OC(=O)c1ccnc2cc(C(OCCN3CCCCC3)c3ccccc3Cl)sc12` (centres undefined), for which the Potency result (in assay [1]; in [2]; in assay [3]; in assay [4]; in assay [7]; in the assay on C33A) was “inactive” throughout. Also, the Potency result with CASKI, in the assay on Es-2, in the assay on Hek293T, in the assay with JEG-3, with PA-1 and in the assay with Tov-21-G was “inactive” each time. Besides, the Potency entry in the assay with Tov112D was “inactive”. Also, the compound was called inactive (in [5]; in the assay with HaCat).

For the compound `CCOC(=O)c1ccnc2cc(C(OCCN3CCCCC3)c3ccccc3Cl)sc12` (centres undefined), the Potency result in assay [1], in [2], in assay [3], in assay [4], in [6] and in assay [7] was “inactive” in each case. The Potency result (in assay [8]; in the assay on CAOV3) was “inactive” in each case. Further, the result (in assay [5]; in the assay on HaCat) was inactive.
